In the library only some 1.3% were active in any assay of this set; here they are far more common.
Mtb hypoxia inh – PubChem AID 1159583; M. tuberculosis hypoxia-regulated fluorescent reporter, fluorescence; fluorescence inhibition, % (concentration not given with the values); 300,000 compounds, 0.1% hits; in the data active means fluorescence inhibition mostly above about 23%, no sharp cut-off; inactive means mostly below about 17%
TcdB GH inh – TcdB glycohydrolase inhibitors, primary screen, biochemical, single point, plate reader | Toxin B (Clostridioides difficile), P18177 | TcdB glycohydrolase enzymatic assay | inhibition, % at 9.99 µM | 350,000 compounds, 0.24% hits | AID 652162, 2013; in the data active means inhibition above about 10%
MazF activator – activators of E. coli MazEF toxin-antitoxin RNase, primary screen, biochemical, fluorescence, uHTS; Endoribonuclease toxin MazF (Escherichia coli (strain K12)), P0AE70; FAM/BHQ RNA-DNA oligo cleavage fluorescence, 5 h; activation, % at 20 µM; 350,000 compounds, 0.32% hits; in the data active means activation above about 50%
Target sequence (P0AE70 whole entry, looked up): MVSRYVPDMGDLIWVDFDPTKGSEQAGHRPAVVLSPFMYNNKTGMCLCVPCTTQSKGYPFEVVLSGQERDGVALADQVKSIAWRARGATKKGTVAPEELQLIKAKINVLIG
PfHsp40 rescue – rescue of yeast from PfHsp40 toxicity, primary screen, S. cerevisiae, ATP luminescence; S. cerevisiae expressing PfHsp40, growth rescue; growth rescue, % at 12.5 µM; 340,000 compounds, 0.68% hits; in the data active means growth rescue above about 28%, passing the limit was not always enough;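 further: yeast W303a lacking pdr1 and pdr3 grown in galactose medium; growth measured after three days at 30 °C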
ugtP null kill – growth inhibition of ugtP-null S. aureus, primary screen, RN4220 ugtP deletion, OD600; 16 h; growth inhibition, % (no concentration beside the values); 330,000 compounds, 0.54% hits; in the data active means growth inhibition above about 68%;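 further: plate controls were untreated wells for no effect and antibiotic for full effect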
RN4220 kill – growth inhibition of S. aureus RN4220, primary screen, OD600 | AID 1259311, 2017 | inhibition, % (concentration not given with the values) | 16 h | 330,000 compounds, 0.33% hits; in the data active means inhibition above about 85%;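 further: plate controls were untreated cells for no effect and reference antibiotic for full effect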
Active calls of the source: *; x = no result shown; + = active, no number.

SMILES	Mtb hypoxia inh	TcdB GH inh	MazF activator	PfHsp40 rescue	ugtP null kill	RN4220 kill
COc1ccc(C=Cc2nc(C)c(-c3ccccc3)c(=O)[nH]2)cc1OC	0.8	x	x	x	2.2	-0.2
CCc1ccc(Nc2c([N+](=O)[O-])c(=O)oc3ccccc23)cc1	-13.1	-0.7	-13.2	115.9*	-6.8	0.3
Cc1ccc(C=N/N=C2/NC(=O)C(CC(=O)N3CCOCC3)S2)cc1 (configuration not stated)	17.2	x	x	x	-1.7	2.7
S=C(NC1CC1)N1CCN(c2ccc(Cl)cc2)CC1	11.5	-0.1	0.2	3.5	-1.1	2.1
Cc1[nH]c2ccccc2c1C(=O)COC(=O)c1ccc([N+](=O)[O-])s1	1.9	0.0	5.5	-2.0	96.1*	90.1*
Cc1ccc(C=NNc2ccc3ccccc3n2)o1	7.0	x	x	x	12.3	2.3
O=C(Nc1ccccc1F)N[C@@H]1CC[C@@H](CCNS(=O)(=O)c2ccc(Cl)cc2)O[C@H]1CO	x	0.9	x	x	x	x
N=c1c2c(-c3ccccc3)c(-c3ccccc3)n(Cc3ccco3)c2ncn1CCO	6.3	2.1	24.9	0.2	84.7*	-0.4
CC1(C)C(c2cccs2)=[N+]([O-])C2(CCCCCC2=NO)N1O (configuration not stated)	2.4	x	x	x	-1.8	-1.5
CCOc1ccccc1OCCn1ncc2ccc(OC)c(OC)c2c1=O	x	x	8.6	-0.3	2.8	3.1
N=C(N)c1ccc(/C=C/c2ccc(C(=N)N)cc2O)cc1	20.8	1.3	59.6*	137.4*	-3.8	19.9
CCn1c(SCC(=O)OC)nnc1-c1ccccc1	6.7	19.7*	-0.9	-0.2	-2.3	-0.6
Cc1noc(C)c1NC(=O)Nc1ccc2c(c1)C(=O)N([C@H](C)CO)C[C@H](C)[C@@H](CN(C)C(=O)Nc1ccc(C(F)(F)F)cc1)OCCCC[C@@H](C)O2	x	0.2	x	x	x	x
N#C/C(=N\Nc1ccc(Cl)cc1)C(N)=S	x	-0.4	2.0	11.8	x	x
CC1CCc2sc(-c3n[nH]c(=S)o3)cc2C1 (configuration not stated)	12.0	4.0	-2.3	329.7*	21.0	37.2
Cc1ccc(-c2nc3ccccc3o2)cc1NC(=S)NC(=O)/C=C/c1ccco1	x	x	0.8	4.9	24.8	6.2
C(=N\N1CCOCC1)/c1ccsc1	x	1.1	6.4	93.7*	x	x
CC(C)(C)c1ccc(Cn2ccc(-c3ccc4c(c3)OCO4)n2)cc1	1.4	x	-13.6	3.4	93.4*	4.8
Cc1cc(C)nc(NC(=O)C=Cc2ccc3c(c2)OCO3)c1	5.0	x	x	x	-1.2	-2.2
Cc1ccccc1Cn1cccc1/C=C1/C(=N)N2C=CSC2=NC1=O	x	x	163.6*	-0.4	x	x
Cc1ccc(C(=O)N2CCN(c3ccc(NC(=S)NC(=O)Cc4ccccc4)cc3)CC2)cc1	x	x	-4.5	0.7	90.2*	6.4
C(=NNc1nc2ccccc2[nH]1)c1cccc2nccnc12	0.6	x	x	x	-4.8	1.0
Cc1ccc(C(=O)N2CCN(Cc3ccccc3)CC2)o1	x	0.6	-10.1	-0.4	0.6	2.6
NC(=S)N/N=C/c1coc2cc(Br)ccc2c1=O	x	1.4	-37.9	-0.3	x	x
COc1ccccc1NC(=O)N(C)C[C@@H]1Oc2ncc(Br)cc2C(=O)N([C@H](C)CO)C[C@H]1C	x	0.2	x	x	x	x
SMILES	Mtb hypoxia inh	TcdB GH inh	MazF activator	PfHsp40 rescue	ugtP null kill	RN4220 kill
N#C/C(=C\c1cn(CCOc2ccccc2)c2ccccc12)C(=O)NCc1cccs1	11.6	x	59.3*	-0.7	-1.4	0.0
COc1cc2c3nnc(-c4ccc(F)cc4)c-3cn(Cc3ccc(F)cc3)c2cc1OC	x	-1.0	117.9*	-0.4	-1.4	-0.5
N=c1n(CC(=O)c2ccc([N+](=O)[O-])cc2)c2ccccc2n1Cc1ccccc1	3.3	x	328.6*	-0.7	-3.7	10.0
CC(OC(=O)[C@@H](NC(=O)OCc1ccccc1)C(C)C)C(=O)Nc1ccc(N2CCOCC2)cc1 (some centres not stated)	-13.2	10.8*	1.3	1.2	0.2	-2.6
Cc1[nH][nH]c(=O)c1C(c1c(C)[nH][nH]c1=O)c1cn(Cc2ccc(F)cc2)c2ccccc12	6.9	x	-4.0	-0.5	36.1	31.3
O=Nc1c(O)n(Cc2ccc(Cl)cc2Cl)c2ccccc12	1.9	x	7.5	90.0*	-17.7	0.5
O=C(c1csc2c1CCCC2)N1CCN(c2ccc(F)cc2)CC1	1.1	x	53.3*	1.2	6.8	4.3
CC(C)(C)NC(=O)C1Cc2ccccc2CN1C(=O)Nc1cccc(Cl)c1 (configuration not stated)	-1.3	x	113.5*	-0.5	-6.2	0.0
C[C@@H]1CN([C@H](C)CO)S(=O)(=O)c2ccc(C#C[C@@H](C)O)cc2O[C@@H]1CN(C)C(=O)C1CCC1	x	-8.2	x	x	x	x
Nc1nc(Nc2ccccc2)n[nH]1	14.6	12.9*	1.7	1.6	1.7	3.0
FC(F)(F)c1ccc(CN2CCN(Cc3ccco3)CC2)cc1	-1.5	1.7	-1.4	49.5*	3.1	2.8
CCOc1ccc(/C=C/[N+](=O)[O-])c2ccccc12	19.0	x	-29.3	0.4	95.2*	95.7*
COc1ccc(C=NNc2nncc3ccccc23)cc1	11.0	x	x	x	5.2	5.4
Cc1ccc(CNC(=O)C2CC2C(NP(=O)(c2ccccc2)c2ccccc2)c2ccccc2)o1 (configuration not stated)	5.1	x	x	x	-4.2	4.7
CC(C)C(=O)NC(c1cccs1)c1cc([N+](=O)[O-])c2cccnc2c1O (configuration not stated)	7.6	x	8.9	1.3	76.2	67.9
COc1ccc(C(=O)NNC(=S)NC(=O)c2cc(-c3ccccc3)nc3ccccc23)cc1	-3.7	x	-22.6	-1.1	22.3	84.5
c1ccc(Cn2cc(-c3ccccc3)cn2)cc1	x	1.2	-3.8	-0.3	0.0	3.8
Nc1nn2c(-c3ccccc3)cc(=O)[nH]c2c1N=Nc1ccc(Br)cc1	12.3	0.3	-6.2	-0.3	100.1*	99.7*
CC=C(C)C(=O)OC(C)(C)C1Cc2c(ccc3ccc(=O)oc23)O1 (configuration not stated)	17.5	x	x	x	1.7	8.0
